# Assay outcomes from PubChem BioAssay.
# KCNQ2 pot: potentiators of rat KCNQ2 potassium channel. AID 2239. actives 0.54% (n = 310,000). B-score at 10 µM. O88943. CHO-K1 KCNQ2, FluxOR thallium flux fluorescence; active compounds read high;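 active means fluorescence ratio B-score at least 3 SD of library B-scores, with initial fluorescence B-score within 3 of them, cut at about 5.3 in these data; same plate scores as AID 2156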;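 further: B-score of peak minus minimum over baseline fluorescence ratio after K+ and Tl+ stimulus; positive B-score means potentiation of KCNQ2 with more thallium influx and brighter signal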
# Target sequence (O88943 whole entry, looked up): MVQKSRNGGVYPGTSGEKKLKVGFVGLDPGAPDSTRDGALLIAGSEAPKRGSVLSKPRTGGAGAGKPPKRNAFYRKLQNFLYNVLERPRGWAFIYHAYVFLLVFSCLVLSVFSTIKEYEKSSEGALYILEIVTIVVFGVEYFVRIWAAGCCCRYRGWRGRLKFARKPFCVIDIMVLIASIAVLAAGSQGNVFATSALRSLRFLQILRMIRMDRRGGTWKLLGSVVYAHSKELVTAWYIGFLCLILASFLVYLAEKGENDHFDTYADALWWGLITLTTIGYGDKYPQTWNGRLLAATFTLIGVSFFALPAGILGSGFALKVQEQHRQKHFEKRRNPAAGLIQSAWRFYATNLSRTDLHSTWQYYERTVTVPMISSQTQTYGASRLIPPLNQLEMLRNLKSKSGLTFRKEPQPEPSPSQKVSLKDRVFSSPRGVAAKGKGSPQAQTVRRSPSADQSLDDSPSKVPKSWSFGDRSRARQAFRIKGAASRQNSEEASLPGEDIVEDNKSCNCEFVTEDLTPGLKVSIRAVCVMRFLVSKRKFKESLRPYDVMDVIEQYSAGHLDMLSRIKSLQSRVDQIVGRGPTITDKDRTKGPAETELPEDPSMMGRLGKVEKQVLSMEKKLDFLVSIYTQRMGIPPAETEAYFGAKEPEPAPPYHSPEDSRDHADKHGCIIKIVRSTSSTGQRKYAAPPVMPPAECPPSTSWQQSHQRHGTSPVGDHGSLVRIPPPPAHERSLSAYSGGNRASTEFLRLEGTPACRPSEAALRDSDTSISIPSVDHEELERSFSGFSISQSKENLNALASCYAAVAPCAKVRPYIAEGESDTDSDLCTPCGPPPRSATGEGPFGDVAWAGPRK
# KCNQ2 block: inhibitors of rat KCNQ2 potassium channel. O88943. CHO-K1 KCNQ2, FluxOR thallium flux, 20 min; active compounds read low. B-score at 10 µM. actives 1.1% (n = 310,000). AID 2156;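 active means fluorescence ratio B-score at most minus 3 library SDs, with starting brightness B-score within 2 library SDs, cut at about -5.5 in these data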
# Starred values were filed as active, the others as inactive; i = inactive; . = no result shown. An excerpt weighted towards active compounds, which were near 1.6% of everything screened.
SMILES,KCNQ2 pot,KCNQ2 block
C=CC[n+]1c(/C=C/c2ccc(OC(C)=O)c(OC)c2)ccc2ccccc21,0.29,i
O=C(N/C(=C\c1cccc(Br)c1)C(=O)N1CCOCC1)c1ccco1,.,i
O=c1c2ccccc2nc(SCc2cc([N+](=O)[O-])cc3c2OCOC3)n1-c1ccccc1,-6.1,-6.1*
CN(CC(=O)Nc1ccccc1Oc1ccccc1)Cc1ccccc1F,.,i
Cc1ccc(C(=O)N2CCCC(C(=O)Nc3cccc(-c4ccc(F)cc4)c3)C2)cn1 (stereo not drawn),.,i
COc1ccc(CCC(=O)NC2CCC(C)CC2)cc1 (stereo not drawn),2.1,i
Cc1c(C(=O)O)oc2ccc(S(=O)(=O)N3CCCC3)cc12,.,i
Cc1cc(Br)cnc1NC(=S)Nc1ccc(F)cc1F,.,i
Fc1ccc(Cn2cccc2C2=NC(c3ccccc3)CO2)cc1 (stereo not drawn),.,i
O=S(=O)(NCCCN1CCOCC1)c1ccc(Cl)cc1,8*,i
COCCOC(=O)/C(=C/c1ccc(OC(=O)c2ccccc2)cc1)C(C)=O,0.27,i
Cc1ccc(NC(=O)CSCC(=O)Nc2ccccc2C(=O)N2CCCCC2)cc1,0.38,i
CNC(=O)/C(C#N)=C/c1cccc(Oc2ccccc2)c1,-5.9,-5.9*
CC(=O)c1sc(NC(=O)C2CSC3(C)CCC(=O)N23)nc1-c1ccccc1 (stereo not drawn),.,i
Cc1[nH][nH]c(=O)c1C(c1ccc(-c2cccc(C(=O)O)c2)o1)c1c(C)[nH][nH]c1=O,.,i
COc1ccc(C(CNC(=O)c2oc3ccc(Br)cc3c2C)N2CCCCC2)cc1 (stereo not drawn),-6.2,-6.2*
CCOc1c(C)cc(S(=O)(=O)NCc2ccccn2)c(C)c1C,0.89,i
C/C(O)=c1/cnc2nc3ccccc3n2c1=O,0.7,i
CC(Oc1ccccc1)C(=O)Nc1cccc(-c2nc3ccccc3[nH]2)c1 (stereo not drawn),-5.6,-5.6*
C=CCn1c(SCC)nc2sc3c(c2c1=O)CCc1ccccc1-3,.,i
O=C(O)c1cccc(-n2cccc2/C=C/[N+](=O)[O-])c1,.,i
OC(CNCC1CCCO1)Cn1c2ccc(Cl)cc2c2cc(Cl)ccc21 (stereo not drawn),-7.6,-7.6*
O=C(COC(=O)C1(c2ccc(Cl)cc2)CCCC1)N1CCc2ccccc21,-7.3,-7.3*
O=C(c1ccc(OCCN2CCCCC2)cc1)c1c(-c2ccc(O)cc2)sc2cc(O)ccc12,-6,-6*
CC1(c2ccc(Cl)cc2)NC(=O)N(CC(=O)N2CCN(S(=O)(=O)c3ccccc3)CC2)C1=O (stereo not drawn),0.36,i
SMILES,KCNQ2 pot,KCNQ2 block
CCNC(=S)NNC(=O)CCc1nc2cc(Cl)ccc2n(Cc2ccccc2)c1=O,0.23,i
O=C(COc1ccccc1)Nn1c(-c2ccccc2)nc2ccccc2c1=O,1.4,i
CCOc1ccc(NC(=O)CCC(=O)N/N=C2\CCCc3ccccc32)cc1,.,i
CCNC(=O)C(=O)NCC1OCCCN1S(=O)(=O)c1cccs1 (stereo not drawn),1.1,i
O=C(CCNc1ccc(F)cc1)c1cccc([N+](=O)[O-])c1,.,i
COc1cc(CC(=O)Nc2ccc3c(c2)CCC3)cc(OC)c1OC,0.88,i
Cc1csc(N2CCCC2c2nc3cc(Cl)c(N4CCCCC4)cc3n2CCOCCO)n1 (stereo not drawn),1.4,i
CCc1nc(C)cn1S(=O)(=O)c1cc(C)c(OC)cc1C,1.6,i
CC1CC(C)CN(C(=O)C(Cc2ccccc2)n2cccc2)C1 (stereo not drawn),-6.5,-6.5*
CCCc1nc(SCC(=O)N2CCN(c3ccccc3)CC2)c2c(=O)n(C)c(=O)n(C)c2n1,2.9,i
CCOc1ccc(NC(=O)CN(C)C(=O)c2cccnc2Sc2ccc(C)c(C)c2)cc1OCC,1.5,i
O=C1OCCN1c1c(-c2ccccc2)c(-c2cccs2)nc2c(-c3ccccc3)cccc12,.,i
Cc1csc(=O)n1CC(=O)OCC(=O)Nc1ccc(F)c(F)c1,.,i
COc1ccccc1N1N=C(c2ccc([N+](=O)[O-])cc2)CC1c1ccccc1 (stereo not drawn),-6.9,-6.9*
Cc1cc(C)cc(NC(=O)C(OC(=O)C2=COCCO2)c2ccccc2)c1 (stereo not drawn),-6.6,-6.6*
COc1cc2c(cc1OC)C(C(=O)NC(C)c1ccccc1)CC(=O)N2 (stereo not drawn),.,i
O=[N+]([O-])c1ccc(C[n+]2cccc3c4ccccc4ccc32)cc1,1.1,i
N#CC1=C(c2ccc(-c3ccccc3)cc2)COC1=O,-5.7,-5.7*
O=c1[nH]c(C2CCN(S(=O)(=O)c3ccc(C(F)(F)F)cc3)CC2)nc2c1nnn2Cc1ccccc1,0.26,i
Cc1cc(C)c(-c2cc(NC(=O)CSc3n[nH]c(N)n3)n(-c3ccccc3)n2)cc1C,-6.9,-6.9*
CC(Oc1ccc(Br)cc1)C(=O)NCC(c1cccs1)N1CCOCC1 (stereo not drawn),0.52,i
Cc1ccc(O)c(NC(=O)c2cc(C)no2)c1,.,i
Cc1nc(SCC(=O)N2CCN(c3ccccc3)CC2)n[nH]1,.,i
O=C(Cn1c(=O)oc2ccc(Cl)cc21)Nc1ccon1,.,i
COc1cc2c(cc1NC(=O)/C=C/c1ccc([N+](=O)[O-])cc1)oc1ccccc12,5.6*,i
SMILES,KCNQ2 pot,KCNQ2 block
COC(=O)c1cc(S(=O)(=O)N2CCN(C(=O)c3ccco3)CC2)cn1C,.,i
Cc1sc2nc(CSc3ccccc3)nc(N3CCOCC3)c2c1C,-5.9,-5.9*
O=C(COc1ccc2ccccc2c1)N[C@@H](C(=O)O)c1ccc(O)cc1,0.56,i
Cc1ccc2nccc(C(=O)N3CCCC(Nc4ccc(C)c(C)c4)C3)c2c1 (stereo not drawn),.,i
COc1ccc(Nc2ncnc3ccccc23)cc1,2.4,i
O=C(c1ccccc1)c1ccc(OCCn2cnc3ccccc3c2=O)cc1,0.19,i
O=C(c1ccc2nc[nH]c2c1)N1CCN(c2ncc(C(F)(F)F)cc2Cl)CC1,2.3,i
C/C(=N\NC(=O)c1nn(C)c(C)c1Br)c1ccc(NC(=O)c2ccccc2F)cc1,.,i
O=C(NCCCNC(=O)c1cnccn1)c1cccc(F)c1,.,i
COc1ccccc1N(Cc1ccccc1)S(=O)(=O)c1cccc(C(=O)Nc2cccc(C)n2)c1,-6.4,-6.4*
C(=N\Nc1nc(N2CCCCCC2)nc(N2CCCCCC2)n1)/c1ccccc1,-5.8,-5.8*
N#Cc1c(N2CCN(C(=O)c3ccco3)CC2)nc(-c2ccccc2)c2c1CCCC2,-5.6,-5.6*
CCOC(=O)C(C)(C)N(Cc1ccccc1C)S(=O)(=O)c1ccc(Cl)c([N+](=O)[O-])c1,-7.2,-7.2*
O=C(O)CC1(CC(=O)Nc2ccc(Br)cc2)CCCCC1,-7.6,-7.6*
Cc1cccc(NC(=S)NNC(=O)c2cc3c(s2)CCC(C)C3)c1C (stereo not drawn),8.5*,i
COc1cc(NC(=S)NC(=O)c2ccccc2F)ccc1NC(=O)c1ccco1,.,i
